Measured values reported in PubChem BioAssay.
Potency and affinity values are given separately. Activity calls are given as the source filed them. Cut-off not given; nearly all actives show IC50 up to about 0.98 µM.

Each compound was assayed against Calcium-dependent protein kinase 1 (Plasmodium falciparum (isolate 3D7)) (UniProt P62344) (assay: PfCDPK1 kinase inhibitors, biochemical, TCAMS library (AID 1159585;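 further: inhibitors leave more ATP so luminescence rises with inhibition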)). Settings: recombinant PfCDPK1, Kinase-Glo ATP depletion luminescence.
Sequence of Calcium-dependent protein kinase 1 (Plasmodium falciparum (isolate 3D7)) (P62344 whole entry, looked up): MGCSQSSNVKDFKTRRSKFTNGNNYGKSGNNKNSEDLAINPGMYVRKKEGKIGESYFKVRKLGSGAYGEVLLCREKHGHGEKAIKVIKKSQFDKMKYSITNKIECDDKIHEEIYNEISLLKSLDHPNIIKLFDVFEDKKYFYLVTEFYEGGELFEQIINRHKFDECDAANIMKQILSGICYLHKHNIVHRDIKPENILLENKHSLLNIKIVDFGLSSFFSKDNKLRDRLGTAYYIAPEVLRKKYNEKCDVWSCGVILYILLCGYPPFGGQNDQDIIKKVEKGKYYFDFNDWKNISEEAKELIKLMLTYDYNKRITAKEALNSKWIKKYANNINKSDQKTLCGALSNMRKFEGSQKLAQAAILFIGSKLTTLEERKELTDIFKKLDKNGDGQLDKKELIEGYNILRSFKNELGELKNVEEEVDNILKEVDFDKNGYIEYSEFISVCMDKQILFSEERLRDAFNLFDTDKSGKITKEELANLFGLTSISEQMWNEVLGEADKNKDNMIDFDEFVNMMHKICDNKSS

outcome, inactive:
OC(COc1ccccc1-c1nc2ccccc2o1)CN1CCCN(CCc2ccccc2)CC1 (stereo not given)
CCC(C)NS(=O)(=O)c1ccc2nc(Nc3ccc(C)cc3)n([C@H](C)C(C)(C)C)c2c1 (stereo not given in full)
CC(C)CNC(=O)c1cncc(-c2cccc(CNC3Cc4ccccc4C3)c2)c1
COc1ccc2nccc([C@@H](O)CN3CCC(NC(=O)c4ccc(Oc5ccccc5)cc4)CC3)c2c1
CC(C)c1ccc(CN2CCC(CNC(=O)c3cc(-c4cccc(F)c4)cs3)C2)cc1 (stereo not given)
COc1ccc2[nH]c(C(=O)Nc3ccc4nc(-c5ccccc5)[nH]c4c3)cc2c1
Cc1cc(NC(c2ccc(Cl)cc2)c2ccc3cccnc3c2O)no1 (stereo not given)
Clc1ccc(CNC2CCN(CC3CCCCC3)CC2)cc1
CS(=O)(=O)c1cccc2sc(N3CCN(C(=O)c4ccc([N+](=O)[O-])o4)CC3)nc12
CCOC(=O)c1ccc(NC(=O)N(Cc2ccc(-c3cccc(CN4CCNCC4)c3)cc2)C2CCN(Cc3ccccc3)CC2)cc1
CCCCOc1ccc(N2C(N)=NC(N)=NC2(C)C)cc1
O=C(/C=C/c1ccc(Cl)c(Cl)c1)NCCCCCCN1CCN(C(=O)Nc2ccc(Cl)c(C(F)(F)F)c2)CC1
CCCCNC(=O)C(C)NC(=O)c1ccc(O)c(-c2ccc(Cl)c(Cl)c2)c1 (stereo not given)
N#Cc1ccc2c(c1)CCN(CCC1CCC(NC(=O)c3cc4cccc([N+](=O)[O-])c4[nH]3)CC1)C2 (stereo not given)
Cc1cccc(-c2nn(-c3ccccc3)c3[nH]c(=O)c(CNC4CCCC4)cc23)c1
